# Reference: the supplement of paper PMC7556523
# Test system: Sporothrix schenckii ATCC 32286
# Assay: growth inhibition relative to untreated control; higher = more growth inhibition (more antifungal activity), active = 80 or more; extreme values may be limits of the assay
# Conditions: 1 µM; 48 h
# Outline: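 Each value is the percent growth inhibition compared with cells left untreated. Reference isolates were grown as yeast-form cells in brain heart infusion broth with 2% glucose for 7 days at 36°C, then exposed at 1 x 10^5 CFU/ml to library compounds at a final 1 μM for 48 h at 35°C in 5% CO2. Growth was inspected visually under an inverted light microscope and quantified by spectrophotometric readings, with runs in quadruplicate.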
row,Compound,growth inhibition
1,CO/C=C(/C(=O)OC)c1ccccc1Oc1cc(Oc2ccccc2C#N)ncn1,27.5% (inactive)
2,O=C1O[C@@H](CO)CN1c1cc(F)c(C2=CCN(Cc3ccccc3)CC2)c(F)c1,0.5% (inactive)
3,CC1(C)OB(O)c2ccc(C3=NOC(c4cc(Cl)c(F)c(Cl)c4)(C(F)(F)F)C3)cc21 (centres undefined),18% (inactive)
4,CCc1nn(C)c(C(=O)NCc2ccc(Oc3ccc(C)cc3)cc2)c1Cl,96.5% (active)
5,Nc1c2c(nc3sc4c(c13)CCCC4)CCCC2,17% (inactive)
6,Cc1cccc(C(=O)Nc2ccnc(N(C)C3CCN(CC(C)C)CC3)c2)c1,9% (inactive)
7,CC1COC(Cn2cncn2)(c2ccc(Oc3ccc(Cl)cc3)cc2Cl)O1 (centres undefined),70.2% (inactive)
8,CC(C)(C)C(O)C(Oc1ccc(-c2ccccc2)cc1)n1cncn1 (centres undefined),61.8% (inactive)
9,O=C1O[C@@H](COc2ccon2)CN1c1cc(F)c(C2=CCN(Cc3ccccc3)CC2)c(F)c1,0% (inactive)
10,CO/N=C(\C(=O)OC)c1ccccc1CO/N=C(\C)c1cccc(C(F)(F)F)c1,40% (inactive)
11,Cc1nn(Cc2ccccc2)c(Cl)c1C(=O)NC1CCCCCC1,3% (inactive)
12,Cc1nn(C)c(C)c1NS(=O)(=O)c1c(Cl)cc(-c2ccnc(N3CCNCC3)c2)cc1Cl,17.5% (inactive)
13,CO[C@@H]1CN(c2ccc(C#CC3(O)CN4CCC3CC4)c(Cc3ccccc3)n2)C[C@H]1O (some centres undefined),5.5% (inactive)
14,Cc1cc(C2=NOC(c3cc(Cl)c(F)c(Cl)c3)(C(F)(F)F)C2)ccc1C(=O)NCc1ccc2c(c1)C(C)(C)OB2O (centres undefined),18.2% (inactive)
